High-throughput results (PubChem)
In the library only some 2.8% were active in any assay of this set; here they are far more common.
Exocytosis inh – lytic granule exocytosis inhibition | TALL-104 LAMP-1 surface exposure, flow cytometry; cells stimulated with thapsigargin and PMA | inhibition, % at 10 µM | actives 0.66% (n = 360,000);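 active = inhibition above about 55%, limit read from the data; inconclusive = no clear call, values can overlap the other calls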
IDE inh – inhibitors of human insulin-degrading enzyme in cells; inhibition, % at 5.59 µM; actives 0.41% (n = 320,000); AID 434962; HEK cells, FAbetaB cleavage, fluorescence polarization; P14735;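 active = percent inhibition above the average of all tested compounds plus 3 SD, set per screening campaign, cut at about 16% in these data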;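 note: IDE supplied by intact live HEK cells; FP after avidin binding of uncleaved biotin substrate so inhibition keeps polarization high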
IDE cell activ – boosts human insulin-degrading enzyme activity in HEK cells | AID 493087 | FAbeta-B cleavage, fluorescence polarization; 0% vehicle, 100% cell-free pure enzyme wells | actives 0.073% (n = 340,000) | activation, % at 5.96 µM | P14735;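 active = activation above the mean of all tested compounds plus 3 SD, set per screening campaign, cut at about 17% in these data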
PP5 primary – inhibitors of human protein phosphatase 5 (PP5); purified PP5c, OMFP substrate fluorescence; inhibition, % at 6.7 µM; actives 0.18% (n = 320,000); AID 1987;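 active = inhibition above the campaign's mean inhibition across all tested compounds plus 3 SD, cut at about 9.5% in these data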
Target sequence (P53041 whole entry, looked up): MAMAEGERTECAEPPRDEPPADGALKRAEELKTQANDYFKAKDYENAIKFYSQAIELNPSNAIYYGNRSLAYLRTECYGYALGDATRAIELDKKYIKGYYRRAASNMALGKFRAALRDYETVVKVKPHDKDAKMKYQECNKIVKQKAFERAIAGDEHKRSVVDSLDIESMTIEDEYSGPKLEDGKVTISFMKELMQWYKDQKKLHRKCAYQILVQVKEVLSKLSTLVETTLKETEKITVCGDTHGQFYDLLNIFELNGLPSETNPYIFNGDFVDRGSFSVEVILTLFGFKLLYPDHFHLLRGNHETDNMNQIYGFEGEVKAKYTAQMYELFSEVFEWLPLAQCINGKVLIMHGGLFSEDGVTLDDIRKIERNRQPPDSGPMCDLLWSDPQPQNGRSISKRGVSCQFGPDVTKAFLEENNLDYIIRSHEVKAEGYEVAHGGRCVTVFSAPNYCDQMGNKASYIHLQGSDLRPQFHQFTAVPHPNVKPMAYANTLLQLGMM
SKKanGAS inh – blocks kanamycin growth of S. pyogenes SKKanGAS strain. BacTiter-Glo, 6 h. inhibition, % at 7.5 µM. actives 1.3% (n = 300,000). AID 1662;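 active = mean replicate score, as percent of positive control median, at least 50; inconclusive = mean below 50 but one replicate at or above 50; inactive = mean and every replicate below 50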;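 note: strain carries kanamycin resistance gene driven by streptokinase promoter and grows in 40 µg/ml kanamycin; loss of luminescence reflects streptokinase promoter inhibition or plain growth inhibition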
PP1 inh – PP1-alpha (human) inhibition in PP5 counter-screen; P62136; purified PP1alpha, OMFP fluorescence; inhibition, % at 6.7 µM; actives 0.9% (n = 320,000); AID 2235;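 active = inhibition above the mean inhibition of all tested compounds plus 3 SD, computed separately for each screening campaign, cut at about 15% in these data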
A number is an active result; . = inactive; ? = inconclusive; / = no result shown.

SMILES	Exocytosis inh	IDE inh	IDE cell activ	PP5 primary	SKKanGAS inh	PP1 inh
CCC(Oc1ccccc1)C(=O)Nc1ncc([N+](=O)[O-])s1 (centres undefined)	.	.	.	.	.	.
Cc1cccc(OCc2n(CC(=O)OC3CC(C)CCC3C(C)C)c3ccccc3[n+]2C)c1 (centres undefined)	89	.	.	.	.	.
COc1ccc(NC(=S)Nc2nc(CC(=O)Nc3ccccc3OC)cs2)cc1	.	.	.	.	58	.
CCCOc1ccc(C(=O)NNC(=S)NC(=O)c2cc(-c3ccc(Cl)cc3)nc3ccccc23)cc1	.	.	.	.	99	.
C=CCn1c(SCc2c(C)noc2C)nc2sc3c(c2c1=O)CCCC3	.	.	.	.	60	.
O=c1c2cn[nH]c2nc(SCc2c(F)cccc2F)n1-c1ccc(Cl)cc1	.	.	.	.	59	.
COc1cccc(C(=O)Nc2nnc(-c3cccs3)o2)c1	.	.	.	.	77	.
CCc1nc(N)nc(N)c1-c1ccc(NCCN)c([N+](=O)[O-])c1	.	/	.	/	/	/
CCN(CC)C(=O)c1csc(Nc2ccc(C)cc2)n1	.	.	.	.	/	.
COc1cc(OC)cc(-c2nnc(NC(=O)c3ccc4c(c3)OCCO4)o2)c1	.	.	.	.	109	.
CC(=O)N1CCN(c2nc(-c3ccco3)c3c(c2C#N)CC(C)(C)SC3)CC1	.	.	.	.	.	.
Cc1onc(-c2ccccc2)c1C(=O)NNC(=S)NC(=O)c1ccc(Cl)cc1Cl	.	.	.	.	80	.
CCc1ccc(S(=O)(=O)/N=C2\C=C(NS(=O)(=O)c3ccccc3)C(=O)c3ccccc32)cc1	.	/	.	/	63	/
COc1ccc(NC(=O)C2C3C=CC(O3)C2C(=O)O)cc1 (centres undefined)	.	.	.	.	.	.
COC(=O)C1CCN(C(=O)CSc2nnc(-c3ccccc3)o2)CC1	.	.	.	.	.	.
CC1(C(=O)OCC(=O)Nc2nnc(-c3ccccc3)o2)CC1(Cl)Cl (centres undefined)	.	.	.	.	73	.
Cc1ccc(NC(=S)NNc2ccc([N+](=O)[O-])cc2S(=O)(=O)Nc2ccccc2C(=O)O)cc1C	.	.	.	.	.	16.7
Cc1cc(=O)[nH]c(N/N=C/c2c(C)nn(-c3ccccc3)c2C)n1	.	.	.	.	.	.
CCCOc1cccc(C2C(C(=O)c3cccs3)=C(O)C(=O)N2CCN2CCOCC2)c1 (centres undefined)	.	.	.	.	.	.
COc1ccc(C(=O)O)cc1NC(=S)NC(=O)c1ccc(-c2ccc(Cl)cc2)o1	.	/	.	/	50.7	/
CCc1cccc(NS(=O)(=O)c2c(C)[nH]c(=O)[nH]c2=O)c1	.	/	.	/	.	/
CCn1cc(C(=O)NCC(OC)OC)c(=O)c2cc(S(=O)(=O)N(C)C3CCCCC3)ccc21	.	.	.	.	.	.
O=C1C(c2ccccc2)C2C=CC(C2)N1O (centres undefined)	.	/	.	/	/	/
COc1ccc(C2CC(=O)C(C=NCCN3CCN(C(=S)Nc4ccccc4)CC3)=C(O)C2)cc1OC (centres undefined)	.	.	/	.	.	.
CCOC(=O)c1nc(Nc2ccc(Nc3ccccc3)cc2)c2ccccc2n1	.	/	.	/	56	/
SMILES	Exocytosis inh	IDE inh	IDE cell activ	PP5 primary	SKKanGAS inh	PP1 inh
Cc1onc(-c2ccccc2)c1C(=O)NNC(=S)NC(=O)/C=C/c1ccccc1	.	.	.	.	51	.
c1ccc(OCCNc2nc(NCC3CC3)nc3cc(-c4ccccc4)sc23)cc1	.	/	/	/	/	/
Cc1ccc(/C(O)=C2/C(=O)C(=O)N(c3ccccn3)C2c2ccc([N+](=O)[O-])cc2)cc1 (centres undefined)	.	.	.	.	.	16
O=C(CO)c1c[nH]c2ccccc12	.	/	/	/	/	/
CC(C)(C)OC(=O)N1CCN(C(=O)Nc2ccc3c(c2)OCCO3)CC1	.	.	.	.	.	.
CCCSc1nsc(NC(=O)C(c2ccccc2)c2ccccc2)n1	.	.	.	.	99.7	.
O=C1S/C(=C\c2ccc(O)c([N+](=O)[O-])c2)C(=O)N1Cc1cccc([N+](=O)[O-])c1	.	.	/	.	.	.
Cn1c(=O)n(CCO)c(=O)c2c1nc(Br)n2Cc1ccccc1	.	/	.	/	.	/
O=C(N/N=C/c1cc([N+](=O)[O-])ccc1O)c1cc(-c2ccccc2)nc2ccccc12	.	.	.	.	90	.
Cc1nn(CC(=O)Nc2ccc(C(=O)N3CCCC3)cc2)c(=O)c2ccccc12	.	.	.	.	.	.
COc1ccc2c3c(n(C(=O)OC(C)(C)C)c2c1)C1CC=C(COC(C)=O)CN1CC3 (centres undefined)	.	/	/	/	/	/
CC1CC(C)CN(S(=O)(=O)c2ccc3c(c2)CC(C)N3C(=O)C2CC2)C1 (centres undefined)	.	.	.	.	.	.
COc1ccc(Nc2nc(N)nc(CN3CCOCC3)n2)cc1	.	.	.	.	.	.
COc1cc(CCC(=O)OCC(=O)Nc2ccc(C)cc2Cl)cc(OC)c1OC	.	.	.	.	.	.
Cc1cccc(C)c1OC(=O)C(c1ccccc1)c1ccccc1	.	.	.	.	70.9	.
O=c1c(Cc2c(F)cccc2Cl)c(O)ccn1CC1CCCO1 (centres undefined)	.	.	.	.	.	.
COc1ccc(Nc2ncnc3scc(-c4ccc(OC)cc4)c23)cc1	.	.	.	.	50	.
Cc1c(NCc2cc(Cl)ccc2O)c(=O)n(-c2ccccc2)n1C	.	.	.	.	.	.
CCOC(=O)c1c(-c2ccc(C)o2)csc1NC(=O)COC(=O)c1ccc(NC(N)=O)cc1	.	.	.	.	68	.
CSc1ccc(CCNC(=O)CN2C(=O)CCSc3ccccc32)cc1	.	.	.	.	.	.
CC(C)(C)c1ccc(-c2cc(C(=O)NNC(=O)Nc3ccccc3)c3ccccc3n2)cc1	.	.	.	.	56	.
CCc1sc(C(=O)Nc2ncccc2C)cc1C	.	.	.	.	.	.
C[C@@H](c1ccccc1)N1C[C@@H](COCc2ccccc2)Oc2cc(N3CC[C@@H](N(C)C)C3)ccc2S1(=O)=O	.	/	/	/	/	/
c1ccc(-c2csc3ncnc(N4CCc5ccccc5C4)c23)cc1	.	.	.	.	89	.
CC(=O)Oc1ccccc1C(=O)OCCN=C1NS(=O)(=O)c2ccccc21	.	.	.	.	.	.
CCOC(=O)/C(C#N)=C/c1cc(C)n(-c2ccc(C)cc2)c1C	85.7	.	.	.	.	.
C/C(=N\Nc1cc(C)nc(NCc2ccccc2)n1)c1cccc([N+](=O)[O-])c1	94	.	.	.	.	.
